{"source": "PubChem BioAssay AID602292", "about": "(National Center for Advancing Translational Sciences (NCATS), 2012)", "note": "The whole screen tested about 1,300 compounds, of which about 380 (29%) were called active. About 37% were inconclusive and are not listed. Calls come from the whole dose curve; as a rule, active = well fitted inhibition curve with a large enough effect; inconclusive = small, poorly fitted or top-dose-only effect; inactive = flat fitted curve, though single readings scatter. This is one part of the list. % is set by controls: 0 for no effect and ±100 for the full control effect; potency is the fitted concentration of half-maximal effect."}
{"molecular_target": "Thyrotropin receptor (Homo sapiens) (UniProt P16473)", "sequence (P16473 whole entry, looked up)": "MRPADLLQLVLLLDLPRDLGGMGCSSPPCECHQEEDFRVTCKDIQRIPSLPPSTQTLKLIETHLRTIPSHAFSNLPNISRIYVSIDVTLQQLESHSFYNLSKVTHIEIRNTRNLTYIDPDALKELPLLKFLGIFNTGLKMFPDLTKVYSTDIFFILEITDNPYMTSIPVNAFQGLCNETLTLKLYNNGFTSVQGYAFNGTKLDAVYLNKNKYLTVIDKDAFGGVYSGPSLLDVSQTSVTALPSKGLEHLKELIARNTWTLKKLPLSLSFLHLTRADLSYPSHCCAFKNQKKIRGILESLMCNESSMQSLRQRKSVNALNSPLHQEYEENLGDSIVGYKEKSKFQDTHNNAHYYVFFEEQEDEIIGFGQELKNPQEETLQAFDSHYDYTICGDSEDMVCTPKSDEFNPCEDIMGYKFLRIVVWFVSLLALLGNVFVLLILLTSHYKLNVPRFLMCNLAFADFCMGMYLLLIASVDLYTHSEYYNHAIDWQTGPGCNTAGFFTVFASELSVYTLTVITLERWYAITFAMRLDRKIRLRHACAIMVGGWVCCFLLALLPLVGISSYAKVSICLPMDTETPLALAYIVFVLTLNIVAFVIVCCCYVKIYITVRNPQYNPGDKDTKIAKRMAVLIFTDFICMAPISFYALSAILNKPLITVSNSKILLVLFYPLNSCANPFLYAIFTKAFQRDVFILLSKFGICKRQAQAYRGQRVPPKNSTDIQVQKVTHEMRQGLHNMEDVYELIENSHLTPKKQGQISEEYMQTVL", "test": "qHTS for antagonists of the Thyroid Stimulation Hormone Receptor: Hit Validation in Primary Screen; note: nearly all actives have a fitted effect of over 80% in size;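 for activity change, negative = inhibition: cells stimulated with TSH at EC80 of 4 nM during compound exposure; cAMP by competitive HTRF where cellular cAMP lowers the 665 nm FRET signal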", "details": "TSHR-expressing cells, cAMP antagonist mode; series mostly up to 58 µM; activity change, negative = inhibition: at the top concentration", "from_the_text": "The thyroid-stimulating hormone receptor (TSHR) is a member of the 7 trans-membrane-spanning receptor (7TMR) family of cell surface receptors. TSHR-mediated hyperthyroidism is important in thyroid pathology. The development of small molecule antagonists of TSHR may lead to therapeutic approaches for TSHR-mediated hyperthyroidism caused by constitutively activating mutations or stimulating auto-antibodies associated with Graves' disease. Graves' disease is the leading cause of hyperthyroidism and is caused by autoantibodies that stimulate TSHR (TsAbs) causing thyroid growth and unregulated overproduction of thyroid hormones and existing treatments have liabilities (agranulocytosis). In addition, TSHRs are known to be expressed in multiple extrathyroidal tissues including bone, brain, kidney, testis, fat and cells of the immune system but the role of the TSHR in these tissues is not clear. Therefore, TSHR antagonists/inverse agonists could be used as probes of extrathyroidal TSHR function. Finally, TSHR inverse agonists, which are a subclass of antagonists that inhibit agonist-independent (or basal or constitutive) TSHR signaling, could be used to inhibit TSH-independent signaling in patients with recurrent or metastatic thyroid cancer who are receiving thyroid hormone to suppress TSH.\nIn collaboration between scientist from the NCGC and the NIDDK, a miniaturized HTRF high-throughput screen was developed. It's a cell based assay, where an anti cAMP antibody contains a fluorescent cryptate tag (excitation 337 nm; emission 620 nm) and the acceptor is cAMP-d2 (excitation 620 nm; emission 665 nm). When antibody and cAMP-d2 interact and are excited by a 337 nm light, a FRET occurs resulting in emission at 665 nm. The assay is competition between cAMP-d2 and cAMP (from the cell lysate). The homogeneous protocol allows for one step dispense after stimulation that is automation friendly. This is a hit validation assay using the primary screen format.\nNIH Chemical Genomics Center [NCGC]\nNIH Molecular Libraries Probe Centers Network [MLPCN]\nAssay Provider: Marvin Gershengorn, NIDDK\n1. 3ul of 200 TSHR freshly harvested cells/well are dispensed into a 1536 TC-treated white solid bottom plate.\n2. Through pintool addition, 23nl of compounds and control in 100% DMSO are added to the plate.\n3. Then 1ul of EC80 TSH (4nM final) is added to the plate.\n4. Assay is incubated at 37 deg C for 2 hours.\n5. 2ul of cAMP antibody diluted 1:20 in lysis buffer is added.\n6. Immediately following, 2ul of d2 diluted 1:20 in HBSS is added seperately.\n7. The assay is incubated for 30 minutes at ambient room temperature.\n8. The result is obtained by using a ViewLux read-out with HTRF settings."}
{"smiles": "COc1ccc(/C=C/C(=O)c2ccc(NS(=O)(=O)c3ccc(C)cc3)cc2)cc1O", "Potency": "23.9 µM (active)"}
{"smiles": "COC(=O)c1nc2n(n1)C(c1cccc(Cl)c1)C1=C(CCCC1=O)N2", "note": "(configuration not stated)", "activity change, negative = inhibition": "-1.3% (inactive)"}
{"smiles": "CN(C)c1ccc(NC(=O)C2C3C=CC(C3)C2C(=O)O)cc1", "note": "(configuration not stated)", "activity change, negative = inhibition": "-8.9% (inactive)"}
{"smiles": "CC(=O)N1c2ccc(S(=O)(=O)N3CCC(C(=O)NC4CCCCC4C)CC3)cc2CC1C", "note": "(configuration not stated)", "activity change, negative = inhibition": "-8.1% (inactive)"}
{"smiles": "O=C(O)c1ccc(NC2=C/C(=N/S(=O)(=O)c3ccccc3)c3ccccc3C2=O)cc1", "Potency": "21.3 µM (active)"}
{"smiles": "CSc1nc(-c2ccc(Cl)cc2Cl)[nH]c(=O)c1C#N", "Potency": "6.75 µM (active)"}
{"smiles": "Cc1cc(C)c2oc(C(=O)Nc3ccc(S(=O)(=O)Nc4nccc(C)n4)cc3)cc(=O)c2c1", "activity change, negative = inhibition": "-4.03% (inactive)"}
{"smiles": "CCN(c1ccc(OC)cc1)S(=O)(=O)c1cc(-c2cc(C)no2)ccc1C(C)C", "activity change, negative = inhibition": "-9.45% (inactive)"}
{"smiles": "O=c1/c(=C/c2ccc(O)c([N+](=O)[O-])c2)sc2nc3ccccc3n12", "Potency": "3.79 µM (active)"}
{"smiles": "CC(C)c1cc(=O)n2[nH]c(SCc3ccccc3)nc2n1", "activity change, negative = inhibition": "-0.807% (inactive)"}
{"smiles": "CC(=O)Nc1ccc(S(=O)(=O)Nc2c(NC3CCCCC3)c3ccccc3oc2=O)cc1", "activity change, negative = inhibition": "0.576% (inactive)"}
{"smiles": "COC(=O)Cc1c(C)[nH]n(-c2cc(Cl)cc(Cl)c2)c1=O", "activity change, negative = inhibition": "-7.75% (inactive)"}
{"smiles": "CCC1Sc2ccc(S(=O)(=O)CCC(=O)Nc3ccccc3Cl)cc2NC1=O", "note": "(configuration not stated)", "activity change, negative = inhibition": "-11.6% (inactive)"}
{"smiles": "COc1ccc(-c2csc(NC(=O)c3ccccc3NS(=O)(=O)c3ccc(F)c(F)c3)n2)cc1", "Potency": "5.36 µM (active)"}
{"smiles": "O=C(CSc1ccccn1)Nc1cccc2ccccc12", "activity change, negative = inhibition": "-7.49% (inactive)"}
{"smiles": "CCn1nnc2cc(C(=O)NCC(c3ccccc3OC)N(C)C)ccc21", "note": "(configuration not stated)", "activity change, negative = inhibition": "-6.48% (inactive)"}
{"smiles": "CC1CCC(C(C)C)C(OC(=O)Cn2c(-c3ccccc3)[n+](C)c3ccccc32)C1", "note": "(configuration not stated)", "Potency": "30.1 µM (active)"}
{"smiles": "Cc1cccc(OC2CCN(Cc3nc(CC4CC4)no3)CC2)c1", "activity change, negative = inhibition": "-10.7% (inactive)"}
{"smiles": "Cc1ccccc1N1CCN(C2CCCN(C(=O)c3cnsn3)C2)CC1", "note": "(configuration not stated)", "activity change, negative = inhibition": "-2.71% (inactive)"}
{"smiles": "CCNC(=O)c1ccccc1NC(=O)C1CC(=O)N(C(C)C)C1", "note": "(configuration not stated)", "activity change, negative = inhibition": "-3.43% (inactive)"}
{"smiles": "O=C1C(SCCO)=C(SCCO)C(=O)c2ccccc21", "Potency": "3.38 µM (active)"}
{"smiles": "O=C(c1ccco1)N1CCN(c2ncnc3c2nnn3Cc2ccccc2Cl)CC1", "Potency": "30.1 µM (active)"}
{"smiles": "CCc1nnc(NC(=O)c2ccc(Cl)c(S(=O)(=O)N3CCc4ccccc43)c2)s1", "Potency": "7.57 µM (active)"}
{"smiles": "CCN(C(=O)CSc1nnc(CNc2cccc(OC)c2)n1C1CCCCC1)C1CCS(=O)(=O)C1", "note": "(configuration not stated)", "activity change, negative = inhibition": "-3.31% (inactive)"}
{"smiles": "O=C(Nc1ccc(N2CCN(C(=O)c3ccccc3)CC2)cc1)c1cc2ccccc2o1", "Potency": "23.9 µM (active)"}
{"smiles": "O=C(c1cccc(Cl)c1)N1CCN(Cc2ccc3c(c2)OCO3)CC1", "activity change, negative = inhibition": "-6.83% (inactive)"}
{"smiles": "COc1ccc(N2CCN(C(=O)[C@H](C)NC(=O)c3ccccc3Cl)CC2)cc1", "activity change, negative = inhibition": "-4.81% (inactive)"}
{"smiles": "CCN1C(=NCc2ccc(OC)cc2)N[C@@H](CCc2ccccc2)[C@H](C(=O)NCc2ccc(OC)cc2)[C@H]1C", "activity change, negative = inhibition": "-6.54% (inactive)"}
{"smiles": "Cc1ccc(-n2nc3c(=O)n(C(C)C(=O)NC4CC4)nc(C)c3c2C)cc1", "note": "(configuration not stated)", "activity change, negative = inhibition": "-5.96% (inactive)"}
{"smiles": "COc1ccc(NC(=O)Cc2nc3ccccc3[nH]2)cc1", "activity change, negative = inhibition": "-2.71% (inactive)"}
{"smiles": "Cn1c(N)c(Sc2ccccc2[N+](=O)[O-])c(=O)n(C)c1=O", "activity change, negative = inhibition": "-4.78% (inactive)"}
{"smiles": "CCc1ccccc1NC(=O)C1CCCN(S(=O)(=O)c2ccc3c(c2)CC(C)N3C(C)=O)C1", "note": "(configuration not stated)", "activity change, negative = inhibition": "-5.5% (inactive)"}
{"smiles": "N#Cc1nc(Cc2cccc3ccccc23)oc1NCc1ccc2c(c1)OCO2", "activity change, negative = inhibition": "-8.9% (inactive)"}
{"smiles": "COc1ccc(N(CC(=O)Nc2cc(Cl)ccc2OC)S(=O)(=O)c2c(C)noc2C)cc1", "activity change, negative = inhibition": "-11.3% (inactive)"}
{"smiles": "Cc1ccc(S(=O)(=O)Nc2ccc(N=Nc3ccc(O)cc3)cc2)cc1", "Potency": "30.1 µM (active)"}
{"smiles": "COC(=O)c1ccc(/C(O)=C(\\C#N)c2nc3ccccc3s2)cc1", "Potency": "15.1 µM (active)"}
{"smiles": "O=C(NCCc1ccc(Cl)cc1Cl)c1cc([N+](=O)[O-])c[nH]c1=O", "Potency": "16.9 µM (active)"}
{"smiles": "CC(Sc1nnc2c(n1)[nH]c1ccccc12)C(=O)N(C)C1CCCCC1", "note": "(configuration not stated)", "Potency": "26.9 µM (active)"}
{"smiles": "CC(=O)N1c2ccc(S(=O)(=O)N(C)CC(=O)N(C)Cc3ccccc3)cc2CC1C", "note": "(configuration not stated)", "activity change, negative = inhibition": "-5.7% (inactive)"}
{"smiles": "CCc1cc2c(NCc3ccccc3)nc(C)nc2s1", "Potency": "23.9 µM (active)"}
{"smiles": "CCn1c(Cl)c(C=O)s/c1=N\\S(=O)(=O)c1ccccc1", "Potency": "21.3 µM (active)"}
{"smiles": "COc1ccc(C(CC(=O)N2CCOCC2)c2c(OC)cc(OC)c3c(-c4ccccc4)cc(=O)oc23)cc1", "note": "(configuration not stated)", "activity change, negative = inhibition": "-7.58% (inactive)"}
{"smiles": "O=[N+]([O-])c1cccc(S(=O)(=O)Nc2nc3ccccc3nc2Nc2cccc(S(=O)(=O)N3CCCCC3)c2)c1", "Potency": "12 µM (active)"}
{"smiles": "CCc1ccc(N/C(SCc2cccc(F)c2)=C(/C#N)C(=O)NCc2ccco2)cc1", "activity change, negative = inhibition": "-5.33% (inactive)"}
{"smiles": "COc1ccc(-c2cc3c(=O)n(CC(=O)NCc4cccnc4)nc(C)n3n2)cc1", "activity change, negative = inhibition": "-5.13% (inactive)"}
{"smiles": "Cc1c(Cl)sn(-c2ccc(Cl)cc2)c1=O", "Potency": "26.9 µM (active)"}
{"smiles": "O=C(c1ccc2c(c1)OCO2)N1CCN(S(=O)(=O)c2ccc(Cl)cc2)CC1", "activity change, negative = inhibition": "-1.21% (inactive)"}
{"smiles": "CC1=NN(C(N)=S)C(=O)C1N=Nc1ccc(Cl)cc1Cl", "note": "(configuration not stated)", "Potency": "30.1 µM (active)"}
{"smiles": "Cc1nn(-c2ccc(N3CCOCC3)nn2)c(C)c1CCC(=O)NCc1ccccc1F", "activity change, negative = inhibition": "-2.51% (inactive)"}
{"smiles": "Cc1ccc(NC(=O)Nc2ccc3c(c2)N(C)C(=O)CS3)cc1C", "Potency": "30.1 µM (active)"}
{"smiles": "Nc1ncc(Br)cc1S(=O)(=O)Nc1cc(C(F)(F)F)cc(C(F)(F)F)c1", "Potency": "12 µM (active)"}
{"smiles": "O=C1NC(=S)S/C1=C\\c1cc2ccccc2nc1N1CCCCC1", "Potency": "13.5 µM (active)"}
{"smiles": "O=C1NC(=S)SC1=C1CCCCCC1", "Potency": "30.1 µM (active)"}
{"smiles": "COc1cc(C(=O)N/N=C/c2cn(Cc3ccccc3)c3ccccc23)ccc1O", "activity change, negative = inhibition": "-12% (inactive)"}
{"smiles": "CC(=O)c1cccc(NC(=O)c2sc3nc4n(c(=O)c3c2C)CCCC4)c1", "activity change, negative = inhibition": "-17.4% (inactive)"}
{"smiles": "O=C(Nc1cc(S(=O)(=O)N2CCCCC2)ccc1Cl)c1ccccc1NS(=O)(=O)c1ccc(F)cc1", "Potency": "7.57 µM (active)"}
{"smiles": "CCSC1=NSC2=NC(=O)/C(=C\\c3coc4ccccc4c3=O)C(=N)N12", "Potency": "1.69 µM (active)"}
{"smiles": "Cc1ccccc1NC(=O)CCc1c(C)nn(-c2ccc(N3CCOCC3)nn2)c1C", "activity change, negative = inhibition": "-1.58% (inactive)"}
{"smiles": "COc1ccc(-c2nnc(CSc3nc4ccccc4c(=O)n3CC3CCCO3)o2)cc1OC", "note": "(configuration not stated)", "activity change, negative = inhibition": "-0.893% (inactive)"}
{"smiles": "COc1ccc(N2CCN(c3ncnc4sc(C(=O)NCC5CCCO5)c(C)c34)CC2)cc1", "note": "(configuration not stated)", "activity change, negative = inhibition": "-1.12% (inactive)"}
{"smiles": "CCCn1c(=O)c2[nH]c(C3CCCC3)nc2n(CCC)c1=O", "activity change, negative = inhibition": "-2.13% (inactive)"}
{"smiles": "CC(NC(=O)c1cc(=O)[nH]c2ccccc12)c1ccc(F)cc1F", "note": "(configuration not stated)", "activity change, negative = inhibition": "-4.26% (inactive)"}
